PubChem BioAssay AID1159580 (chemical genetic matrix, 2015)
Among all 5,500 compounds or so, about 2,000 (36%) were called active. Inconclusive results (about 18%) are left out. No stated cut-off is given here; in the data, active means normalized growth mostly below about 0.91 (no sharp cut-off); inconclusive means no clear call, values can overlap the other calls; inactive means mostly above about 0.92. This is one part of the list.

Test: chemical genetic growth profiling, strain panel (AID 1159580);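 further: tested at 20 µM; growth read once vehicle control cultures reached saturation at 30 °C; 1 = growth at the plate median or of vehicle wells; lower values mean less growth of the strain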
Settings: growth OD

Measured: normalized growth

COc1ccc2ccc(=O)oc2c1CC=C(C)C
inactive: S. cerevisiae deletion strains, locus YAL021C, strain ccr4, active compounds read low 1.02 | S. cerevisiae deletion strains, locus YBR171W, strain sec66, active compounds read low 0.896 | S. cerevisiae deletion strains, locus YDL005C, strain med2, active compounds read low 0.948 | S. cerevisiae deletion strains, locus YDL185W, strain tfp1, active compounds read low 0.928 | S. cerevisiae deletion strains, locus YDR069C, strain doa4, active compounds read low 1.03 | S. cerevisiae deletion strains, locus YDR195W, strain ref2 1.02 | S. cerevisiae deletion strains, locus YDR297W, strain sur2, active compounds read low 0.934 | S. cerevisiae deletion strains, locus YDR334W, strain swr1, active compounds read low 0.936 | S. cerevisiae deletion strains, locus YDR335W, strain msn5, active compounds read low 0.95 | S. cerevisiae deletion strains, locus YEL037C, strain rad23, active compounds read low 0.935 | S. cerevisiae deletion strains, locus YEL061C, strain CIN8 (second series), active compounds read low 0.921 | S. cerevisiae deletion strains, locus YER015W, strain faa2, active compounds read low 0.935 | S. cerevisiae deletion strains, locus YER111C, strain swi4, active compounds read low 0.942 | S. cerevisiae deletion strains, locus YFR010W, strain ubp6, active compounds read low 0.923 | S. cerevisiae deletion strains, locus YGL173C, strain kem1, active compounds read low 0.94 | S. cerevisiae deletion strains, locus YHR027C, strain rpn1, active compounds read low 0.957 | S. cerevisiae deletion strains, locus YIL073C, strain SPO22, active compounds read low 0.85 | S. cerevisiae deletion strains, locus YJL095W, strain BCK1 (second series), active compounds read low 0.936 | S. cerevisiae deletion strains, locus YJL115W, strain asf1, active compounds read low 0.967 | S. cerevisiae deletion strains, locus YJL154C, strain vps35, active compounds read low 0.944 | S. cerevisiae deletion strains, locus YJL168C, strain set2, active compounds read low 0.941 | S. cerevisiae deletion strains, locus YJL187C, strain SWE1, active compounds read low 0.937 | S. cerevisiae deletion strains, locus YKL160W, strain elf1, active compounds read low 0.912 | S. cerevisiae deletion strains, locus YLL041C, strain sdh2, active compounds read low 0.945 | S. cerevisiae deletion strains, locus YLR342W, strain FKS1, active compounds read low 0.923 | S. cerevisiae deletion strains, locus YLR384C, strain iki3, active compounds read low 0.957 | S. cerevisiae deletion strains, locus YML016C, strain PPZ1, active compounds read low 0.926 | S. cerevisiae deletion strains, locus YMR231W, strain pep5, active compounds read low 0.935 | S. cerevisiae deletion strains, locus YMR307W, strain GAS1, active compounds read low 0.706 | S. cerevisiae deletion strains, locus YNL209W, strain ssb2, active compounds read low 0.958 | S. cerevisiae deletion strains, locus YNL248C, strain rpa49, active compounds read low 0.971 | S. cerevisiae deletion strains, locus YNL250W, strain rad50, active compounds read low 0.918 | S. cerevisiae deletion strains, locus YOL012C, strain htz1 0.768 | S. cerevisiae deletion strains, locus YOR061W, strain CKA2, active compounds read low 0.929 | S. cerevisiae deletion strains, locus YOR080W, strain dia2, active compounds read low 0.93 | S. cerevisiae deletion strains, locus YOR083W, strain WHI5, active compounds read low 0.895 | S. cerevisiae deletion strains, locus YOR106W, strain vam3, active compounds read low 0.917 | S. cerevisiae deletion strains, locus YPL051W, strain arl3, active compounds read low 0.931 | S. cerevisiae deletion strains, locus YPL106C, strain sse1, active compounds read low 0.917 | S. cerevisiae deletion strains, locus YPL240C, strain hsp82, active compounds read low 0.96 | S. cerevisiae deletion strains, locus YPR141C, strain kar3, active compounds read low 0.937
active: S. cerevisiae deletion strains, locus YAL026C, strain drs2, active compounds read low 0.883 | S. cerevisiae deletion strains, locus YAL030W, strain snc1, active compounds read low 0.92 | S. cerevisiae deletion strains, locus YBL061C, strain skt5, active compounds read low 0.912 | S. cerevisiae deletion strains, locus YBR009C, strain hhf1, active compounds read low 0.769 | S. cerevisiae deletion strains, locus YBR021W, strain FUR4, active compounds read low 0.662 | S. cerevisiae deletion strains, locus YBR023C, strain chs3, active compounds read low 0.843 | S. cerevisiae deletion strains, locus YBR229C, strain ROT2, active compounds read low 0.885 | S. cerevisiae deletion strains, locus YBR231C, strain swc5, active compounds read low 0.866 | S. cerevisiae deletion strains, locus YBR279W, strain paf1, active compounds read low 0.929 | S. cerevisiae deletion strains, locus YCL011C, strain gbp2, active compounds read low 0.787 | S. cerevisiae deletion strains, locus YCL016C, strain dcc1, active compounds read low 0.891 | S. cerevisiae deletion strains, locus YCL029C, strain bik1, active compounds read low 0.826 | S. cerevisiae deletion strains, locus YCL061C, strain MRC1, active compounds read low 0.835 | S. cerevisiae deletion strains, locus YCL069W, strain vba3, active compounds read low 0.919 | S. cerevisiae deletion strains, locus YCR088W, strain abp1, active compounds read low 0.915 | S. cerevisiae deletion strains, locus YDL035C, strain GPR1, active compounds read low 0.794 | S. cerevisiae deletion strains, locus YDL040C, strain nat1, active compounds read low 0.91 | S. cerevisiae deletion strains, locus YDL074C, strain BRE1, active compounds read low 0.752 | S. cerevisiae deletion strains, locus YDL101C, strain DUN1, active compounds read low 0.768 | S. cerevisiae deletion strains, locus YDL192W, strain arf1, active compounds read low 0.794 | S. cerevisiae deletion strains, locus YDR001C, strain nth1, active compounds read low 0.909 | S. cerevisiae deletion strains, locus YDR101C, strain arx1, active compounds read low 0.823 | S. cerevisiae deletion strains, locus YDR137W, strain rgp1, active compounds read low 0.715 | S. cerevisiae deletion strains, locus YDR159W, strain sac3, active compounds read low 0.771 | S. cerevisiae deletion strains, locus YDR162C, strain NBP2, active compounds read low 0.645 | S. cerevisiae deletion strains, locus YDR318W, strain mcm21, active compounds read low 0.741 | S. cerevisiae deletion strains, locus YDR388W, active compounds read low 0.89 | S. cerevisiae deletion strains, locus YDR392W, strain spt3, active compounds read low 0.396 | S. cerevisiae deletion strains, locus YDR502C, strain sam2, active compounds read low 0.788 | S. cerevisiae deletion strains, locus YEL003W, strain gim4, active compounds read low 0.832 | S. cerevisiae deletion strains, locus YEL061C, strain CIN8, active compounds read low 0.774 | S. cerevisiae deletion strains, locus YER016W, strain bim1, active compounds read low 0.91 | S. cerevisiae deletion strains, locus YER110C, active compounds read low 0.873 | S. cerevisiae deletion strains, locus YER155C, strain BEM2 (second series), active compounds read low 0.434 | S. cerevisiae deletion strains, locus YER155C, strain BEM2, active compounds read low 0.657 | S. cerevisiae deletion strains, locus YER167W, strain BCK2, active compounds read low 0.561 | S. cerevisiae deletion strains, locus YGL078C, strain dbp3, active compounds read low 0.917 | S. cerevisiae deletion strains, locus YGL086W, strain mad1, active compounds read low 0.844 | S. cerevisiae deletion strains, locus YGL167C, strain pmr1, active compounds read low 0.908 | S. cerevisiae deletion strains, locus YGL227W, strain vid30, active compounds read low 0.875 | S. cerevisiae deletion strains, locus YGL240W, strain doc1, active compounds read low 0.701 | S. cerevisiae deletion strains, locus YGL248W, strain PDE1, active compounds read low 0.704 | S. cerevisiae deletion strains, locus YGL253W, strain hxk2, active compounds read low 0.818 | S. cerevisiae deletion strains, locus YGR135W, strain pre9, active compounds read low 0.75 | S. cerevisiae deletion strains, locus YGR252W, strain gcn5, active compounds read low 0.583 | S. cerevisiae deletion strains, locus YHR013C, strain ard1, active compounds read low 0.801 | S. cerevisiae deletion strains, locus YHR030C, strain SLT2, active compounds read low 0.831 | S. cerevisiae deletion strains, locus YHR079C, strain IRE1 (second series), active compounds read low 0.896 | S. cerevisiae deletion strains, locus YHR094C, strain hxt1, active compounds read low 0.898 | S. cerevisiae deletion strains, locus YHR129C, strain ARP1, active compounds read low 0.741 | S. cerevisiae deletion strains, locus YHR142W, strain chs7, active compounds read low 0.739 | S. cerevisiae deletion strains, locus YHR200W, strain rpn10, active compounds read low 0.812 | S. cerevisiae deletion strains, locus YIL066C, strain RNR3, active compounds read low 0.622 | S. cerevisiae deletion strains, locus YIL125W, strain kgd1, active compounds read low 0.888 | S. cerevisiae deletion strains, locus YIR030C, strain dcg1, active compounds read low 0.841 | S. cerevisiae deletion strains, locus YJL092W, strain hpr5, active compounds read low 0.896 | S. cerevisiae deletion strains, locus YJL095W, strain BCK1, active compounds read low 0.566 | S. cerevisiae deletion strains, locus YJL129C, strain trk1, active compounds read low 0.866 | S. cerevisiae deletion strains, locus YJL134W, strain LCB3, active compounds read low 0.921 | S. cerevisiae deletion strains, locus YJL164C, strain tpk1, active compounds read low 0.883 | S. cerevisiae deletion strains, locus YJL166W, strain qcr8, active compounds read low 0.803 | S. cerevisiae deletion strains, locus YJL187C, strain SWE1 (second series), active compounds read low 0.783 | S. cerevisiae deletion strains, locus YJR043C, strain POL32, active compounds read low 0.538 | S. cerevisiae deletion strains, locus YKL009W, strain mrt4, active compounds read low 0.873 | S. cerevisiae deletion strains, locus YKL068W, active compounds read low 0.898 | S. cerevisiae deletion strains, locus YKL085W, strain MDH1 (second series), active compounds read low 0.916 | S. cerevisiae deletion strains, locus YKL085W, strain MDH1, active compounds read low 0.916 | S. cerevisiae deletion strains, locus YKR001C, strain vps1, active compounds read low 0.589 | S. cerevisiae deletion strains, locus YKR026C, strain gcn3, active compounds read low 0.906 | S. cerevisiae deletion strains, locus YKR091W, strain srl3, active compounds read low 0.926 | S. cerevisiae deletion strains, locus YLL001W, strain dnm1, active compounds read low 0.87 | S. cerevisiae deletion strains, locus YLL026W, active compounds read low 0.857 | S. cerevisiae deletion strains, locus YLR027C, strain aat2, active compounds read low 0.845 | S. cerevisiae deletion strains, locus YLR039C, strain RIC1, active compounds read low 0.438 | S. cerevisiae deletion strains, locus YLR058C, strain SHM2, active compounds read low 0.794 | S. cerevisiae deletion strains, locus YLR102C, strain apc9, active compounds read low 0.891 | S. cerevisiae deletion strains, locus YLR221C, strain rsa3, active compounds read low 0.871 | S. cerevisiae deletion strains, locus YLR258W, strain gsy2, active compounds read low 0.848 | S. cerevisiae deletion strains, locus YLR262C, strain YPT6 (second series), active compounds read low 0.642 | S. cerevisiae deletion strains, locus YLR262C, strain YPT6, active compounds read low 0.476 | S. cerevisiae deletion strains, locus YLR268W, strain sec22, active compounds read low 0.723 | S. cerevisiae deletion strains, locus YLR320W, strain mms22, active compounds read low 0.607 | S. cerevisiae deletion strains, locus YLR330W, strain CHS5, active compounds read low 0.658 | S. cerevisiae deletion strains, locus YLR342W, strain FKS1 (second series), active compounds read low 0.705 | S. cerevisiae deletion strains, locus YLR357W, strain rsc2, active compounds read low 0.761 | S. cerevisiae deletion strains, locus YLR370C, strain arc18, active compounds read low 0.899 | S. cerevisiae deletion strains, locus YLR371W, strain rom2, active compounds read low 0.889 | S. cerevisiae deletion strains, locus YLR418C, strain cdc73, active compounds read low 0.492 | S. cerevisiae deletion strains, locus YML032C, strain rad52, active compounds read low 0.779 | S. cerevisiae deletion strains, locus YML120C, strain ndi1, active compounds read low 0.822 | S. cerevisiae deletion strains, locus YML124C, strain tub3, active compounds read low 0.859 | S. cerevisiae deletion strains, locus YMR058W, strain fet3, active compounds read low 0.89 | S. cerevisiae deletion strains, locus YMR078C, strain ctf18, active compounds read low 0.891 | S. cerevisiae deletion strains, locus YMR125W, strain sto1, active compounds read low 0.81 | S. cerevisiae deletion strains, locus YMR129W, active compounds read low 0.904 | S. cerevisiae deletion strains, locus YMR205C, strain PFK2, active compounds read low 0.659 | S. cerevisiae deletion strains, locus YMR223W, strain ubp8, active compounds read low 0.797 | S. cerevisiae deletion strains, locus YMR263W, strain SAP30, active compounds read low 0.826 | S. cerevisiae deletion strains, locus YNL067W, strain RPL9B, active compounds read low 0.762 | S. cerevisiae deletion strains, locus YNL071W, strain lat1, active compounds read low 0.672 | S. cerevisiae deletion strains, locus YNL153C, strain GIM3, active compounds read low 0.713 | S. cerevisiae deletion strains, locus YNL233W, strain BNI4, active compounds read low 0.567 | S. cerevisiae deletion strains, locus YNL271C, strain bni1, active compounds read low 0.907 | S. cerevisiae deletion strains, locus YNL298W, strain CLA4, active compounds read low 0.829 | S. cerevisiae deletion strains, locus YNL307C, strain MCK1, active compounds read low 0.381 | S. cerevisiae deletion strains, locus YNL322C, strain KRE1 (second series), active compounds read low 0.807 | S. cerevisiae deletion strains, locus YNL322C, strain KRE1, active compounds read low 0.804 | S. cerevisiae deletion strains, locus YNR049C, strain mso1, active compounds read low 0.914 | S. cerevisiae deletion strains, locus YNR052C, strain pop2, active compounds read low 0.909 | S. cerevisiae deletion strains, locus YOL147C, strain pex11, active compounds read low 0.726 | S. cerevisiae deletion strains, locus YOR001W, strain rrp6, active compounds read low 0.889 | S. cerevisiae deletion strains, locus YOR069W, strain VPS5, active compounds read low 0.89 | S. cerevisiae deletion strains, locus YOR070C, strain gyp1, active compounds read low 0.917 | S. cerevisiae deletion strains, locus YOR136W, strain idh2, active compounds read low 0.911 | S. cerevisiae deletion strains, locus YOR144C, strain elg1, active compounds read low 0.855 | S. cerevisiae deletion strains, locus YOR184W, strain ser1, active compounds read low 0.481 | S. cerevisiae deletion strains, locus YOR265W, strain rbl2, active compounds read low 0.921 | S. cerevisiae deletion strains, locus YOR270C, strain vph1, active compounds read low 0.532 | S. cerevisiae deletion strains, locus YOR290C, strain snf2, active compounds read low 0.712 | S. cerevisiae deletion strains, locus YOR316C, strain cot1, active compounds read low 0.864 | S. cerevisiae deletion strains, locus YPL078C, strain atp4, active compounds read low 0.845 | S. cerevisiae deletion strains, locus YPR119W, strain clb2, active compounds read low 0.888 | S. cerevisiae deletion strains, locus YPR163C, strain tif3, active compounds read low 0.796 | S. cerevisiae deletion strains, locus YPR167C, strain met16, active compounds read low 0.799 | S. cerevisiae deletion strains, strain wtn01, active compounds read low 0.843 | S. cerevisiae strains, strain wild type, active compounds read low 0.798
